Compounds with a hit are over-represented: about 3.1% of the library has one in this group of screens.
Autofluor counter = compound fluorescence in toxin protease inhibitor counterscreen | compound autofluorescence counterscreen, microsphere flow cytometry; active compounds read high | fluorescence intensity (no concentration beside the values) | AID 624483 | 360,000 tested, 3.1% active; in the data active = fluorescence intensity above about 16000; inconclusive = no clear call, values can overlap the other calls
Anthrax LF inh2 = inhibitors of Bacillus anthracis lethal factor protease. P15917. multiplex microsphere protease cleavage assay, LF. inhibition, % at 10 µM. 360,000 tested, 0.12% active. AID 588501; also: plate controls were buffer without enzyme for full effect and enzyme alone for no effect
Target sequence (P15917 whole entry, looked up): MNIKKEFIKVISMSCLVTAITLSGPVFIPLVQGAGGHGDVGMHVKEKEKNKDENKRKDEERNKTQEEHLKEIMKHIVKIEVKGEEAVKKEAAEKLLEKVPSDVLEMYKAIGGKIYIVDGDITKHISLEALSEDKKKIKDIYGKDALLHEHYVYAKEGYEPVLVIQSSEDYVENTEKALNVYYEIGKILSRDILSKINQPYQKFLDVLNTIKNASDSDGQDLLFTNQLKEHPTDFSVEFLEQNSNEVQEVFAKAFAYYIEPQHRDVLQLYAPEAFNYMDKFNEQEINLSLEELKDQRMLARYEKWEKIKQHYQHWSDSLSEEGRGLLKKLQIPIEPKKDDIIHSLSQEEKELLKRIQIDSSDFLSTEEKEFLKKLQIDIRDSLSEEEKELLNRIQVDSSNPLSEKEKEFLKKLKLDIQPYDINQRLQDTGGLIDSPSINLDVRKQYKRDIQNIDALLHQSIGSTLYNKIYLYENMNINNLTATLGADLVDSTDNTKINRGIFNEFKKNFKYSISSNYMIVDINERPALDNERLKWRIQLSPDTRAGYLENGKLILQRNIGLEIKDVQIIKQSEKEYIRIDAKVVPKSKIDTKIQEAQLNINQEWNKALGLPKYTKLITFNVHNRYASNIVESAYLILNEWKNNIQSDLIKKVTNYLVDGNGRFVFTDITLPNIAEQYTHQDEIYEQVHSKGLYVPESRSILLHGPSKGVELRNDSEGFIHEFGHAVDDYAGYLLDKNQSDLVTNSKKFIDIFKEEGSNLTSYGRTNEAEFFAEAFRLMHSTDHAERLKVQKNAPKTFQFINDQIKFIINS
BoNT-F LC inh = blocks Botulinum neurotoxin F light chain protease | Multiplex microsphere protease cleavage assay, flow cytometry | 360,000 tested, 0.22% active | inhibition, % at 10 µM | AID 588497; in the data active = inhibition above about 35%, passing the limit was not always enough; inconclusive = no clear call, values can overlap the other calls; also: plate controls were buffer without enzyme for full effect and enzyme alone for no effect
PriA SSB inh = inhibitors of Klebsiella pneumoniae PriA binding to SSB C-terminal tail. AlphaScreen SSBct-PriA binding, biotinylated peptide. 430,000 tested, 0.6% active. inhibition, % at 33 µM; in the data active = inhibition mostly above about 37%, no sharp cut-off; inactive = mostly below about 20%;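 also: plate controls were negative control peptide for no effect and reference peptide for full effect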
BoNT A protease = blocks Botulinum neurotoxin A light chain protease | multiplex microsphere protease substrate cleavage, flow cytometry | 360,000 tested, 0.17% active | inhibition, % at 10 µM; also: plate controls were buffer without enzyme for full effect and enzyme alone for no effect
The depositor's hits bear a star; ! = not active in a repeat. Rule as the data show it, unless noted: active = inhibition above about 30%; inconclusive = no clear call, values can overlap the other calls; inactive = below that.

Screening O=c1c2c([N+](=O)[O-])cc([N+](=O)[O-])cc2sn1Cc1ccccc1 returned Autofluor counter 3488, Anthrax LF inh2 -10, BoNT-F LC inh 56*, PriA SSB inh 12 and BoNT A protease 50*.
O=C(NCCSc1c[nH]c2ccccc12)c1ccc(-c2ccccc2)cc1 was read as PriA SSB inh 7.
`CC(C)c1cc(NCCOCCO)n2c(nc3ccccc32)c1C#N` gave Autofluor counter 3989, Anthrax LF inh2 -8, BoNT-F LC inh inconclusive, PriA SSB inh 39* and BoNT A protease -11.
CC(=O)c1ccc(N2CCN(C(=O)c3ccc4c(=O)n(-c5ccccc5)c(=O)[nH]c4c3)CC2)cc1 was read as Autofluor counter 22374*, Anthrax LF inh2 -1, BoNT-F LC inh 1, PriA SSB inh -6 and BoNT A protease 2.
`CCOC(=O)c1c(C)[nH]c(C)c1C(=O)COC(=O)c1cccc(S(=O)(=O)N(CC)CC)c1` gave Autofluor counter 3602, Anthrax LF inh2 -2, BoNT-F LC inh -4, PriA SSB inh 4 and BoNT A protease 0.
Screening Cc1ccnc(Nc2ccc(NCCNC(=O)c3cccc(F)c3)nn2)c1 returned PriA SSB inh 20.
Screening COCCNS(=O)(=O)c1cc(C)c(OC)cc1C returned PriA SSB inh -10.
For O=C(NCCc1c[nH]c2ccccc12)C(=O)Nc1ccc(N2CCCS2(=O)=O)cc1 the results were PriA SSB inh -9.
For CC(=O)c1sc2nc(C)cc(C)c2c1N the results were Autofluor counter 21807*, Anthrax LF inh2 -3, BoNT-F LC inh 1, PriA SSB inh -9 and BoNT A protease 0.
For COC(=O)c1cc(NC(=O)Cc2ccccc2[N+](=O)[O-])cc(C(=O)OC)c1 the results were Autofluor counter 18194*, Anthrax LF inh2 -4, BoNT-F LC inh 3, PriA SSB inh -6 and BoNT A protease 4.
O=C(CC1CC1)NCCC(O)C1CCOCC1 (stereo unspecified) was read as PriA SSB inh -14.
CC1CN(c2nc3ccccc3nc2C(C#N)C(=O)OC2CCCCC2)CC(C)O1 (stereo unspecified) was read as Autofluor counter 21164*, Anthrax LF inh2 16, BoNT-F LC inh 3, PriA SSB inh -7 and BoNT A protease inconclusive.
For C/C(=N\NC(=O)c1ccccc1)c1ccc2c(c1)OCO2 the results were Autofluor counter 22585*, Anthrax LF inh2 2, BoNT-F LC inh 4 and BoNT A protease 0.
`Cc1cccc(N2CCN(C(=O)CCNC(=O)Cn3ccc4ccccc4c3=O)CC2)c1C` gave Autofluor counter 19164*, Anthrax LF inh2 -19, BoNT-F LC inh 10, PriA SSB inh 5 and BoNT A protease inconclusive.
CN(CC(=O)N1CCCCCC1)S(=O)(=O)c1ccc(Br)cc1 was read as Autofluor counter 3462, Anthrax LF inh2 -17, BoNT-F LC inh inconclusive, PriA SSB inh -1 and BoNT A protease 2.
O=C1COc2ccc(OCc3ccc(F)cc3)cc21 was read as Autofluor counter 23249*, Anthrax LF inh2 -1, BoNT-F LC inh 0, PriA SSB inh -27 and BoNT A protease -2.
`CCc1cc2c(SCC(=O)c3ccc(F)cc3)ncnc2s1` gave PriA SSB inh -14.
Screening COc1ccc(CCn2c(Br)nc3c2c(=O)[nH]c(=O)n3C)cc1 returned Autofluor counter 17013*, Anthrax LF inh2 3, BoNT-F LC inh -3, PriA SSB inh -33 and BoNT A protease -3.
For CN1CCN(C(CNC(=O)C(=O)NCc2cccs2)c2ccc3c(c2)CCN3C)CC1 (stereo unspecified) the results were PriA SSB inh -8.
`O=C(CC1CSc2nccc(=O)n21)N1CCC(Cc2ccccc2)CC1` (stereo unspecified) gave PriA SSB inh 0.
COc1ccc(S(=O)(=O)N2CCCCCC2)cc1 was read as Autofluor counter 22702*, Anthrax LF inh2 -2, BoNT-F LC inh 1, PriA SSB inh -8 and BoNT A protease 0.
COc1ccc2cc(C(=O)NCC3CCN(S(C)(=O)=O)CC3)[nH]c2c1 was read as PriA SSB inh -25.
Screening CCOC(=O)N1CCN(Cc2ccccc2F)CC1 returned Autofluor counter 20462*, Anthrax LF inh2 1, BoNT-F LC inh 0, PriA SSB inh -3 and BoNT A protease -1.
`O=S(=O)(c1cccs1)N1CN(Cc2ccco2)c2nc3ccccc3nc21` gave Autofluor counter 4266, Anthrax LF inh2 2, BoNT-F LC inh 1, PriA SSB inh 5 and BoNT A protease 1.
Cc1cc2nc(N(Cc3cccnc3)C(=O)c3ccc(S(=O)(=O)C(C)C)cc3)sc2cc1C was read as PriA SSB inh 4.
Screening CCOC(=O)NC(NC(=O)OCC)c1ccc(OC)c(OC)c1 returned PriA SSB inh -1.
Screening CC(c1ccccc1)N1C(=O)NC(NC(=O)c2cccnc2)(C(F)(F)F)C1=O (stereo unspecified) returned Autofluor counter 8974, Anthrax LF inh2 6, BoNT-F LC inh 7, PriA SSB inh 48* and BoNT A protease 1.
For CCCCCCc1nc2ccccc2c(=O)n1NC(=O)c1c(O)c2c(n(CC(C)C)c1=O)CCCC2 the results were Autofluor counter 4770, Anthrax LF inh2 -4, BoNT-F LC inh -29, PriA SSB inh -9 and BoNT A protease 0.
`COC(=O)CSc1nnc(Cc2ccccc2)n1-c1ccc(C)cc1` gave Autofluor counter 3651, Anthrax LF inh2 3, BoNT-F LC inh -15, PriA SSB inh -9 and BoNT A protease 1.
For CC(=O)c1ccc(OCC(C)C)c(CC(C(N)=O)C(N)=O)c1 the results were Autofluor counter 13264, Anthrax LF inh2 -7, BoNT-F LC inh -11, PriA SSB inh -13 and BoNT A protease -3.
`O=C(NCCCS(=O)(=O)N1CCN(c2ccccn2)CC1)c1ccc(F)cc1` gave PriA SSB inh -17.
N#CCCN1CCN(C2=NC(=O)C(=C3CCCCC3)S2)CC1 was read as Autofluor counter 22432*, Anthrax LF inh2 -2, BoNT-F LC inh 0, PriA SSB inh -17 and BoNT A protease 0.
For O=C(c1csc(Nc2ccccc2)n1)N1CCN(c2ccccc2F)CC1 the results were PriA SSB inh 26*.
`CCOc1cc(C2C(C#N)=C(N)OC(C)=C2C(C)=O)c(Br)c(Br)c1OC(C)C` (stereo unspecified) gave Autofluor counter 21864*, Anthrax LF inh2 0, BoNT-F LC inh 4, PriA SSB inh -4 and BoNT A protease 3.
O=c1c(NCc2ccc(Cl)cc2)nccn1-c1cccc(C(F)(F)F)c1 was read as PriA SSB inh 54*.
For CCOC(=O)c1cc(NC(=O)C2CCCO2)cc(C(=O)OCC)c1 (stereo unspecified) the results were Autofluor counter 16398*, Anthrax LF inh2 -8, BoNT-F LC inh 8, PriA SSB inh -9 and BoNT A protease 8.
`CCCCCCCCn1c(NS(=O)(=O)c2ccc(C)cc2)c(S(=O)(=O)c2ccc(C)cc2)c2nc3ccccc3nc21` gave PriA SSB inh 54*.

Screening data: PubChem BioAssay, several laboratories
